In the library only some 7.5% were active in any assay of this set; here they are far more common.
FLuc modulator: qHTS profiling assay for firefly luciferase inhibitor/activator using purifed enzyme and Km concentrations of substrates (counterscreen for miR-21 project); Luciferin 4-monooxygenase (Photinus pyralis), P08659; purified FLuc, Km substrates, luminescence inhibition; Potency, µM (highest dose often 57.5 µM), most hits filed as inhibitors; hit rate 6.9% among 360,000; also: nearly all actives have a fitted effect of over 55% in size
Target sequence (P08659 whole entry, looked up): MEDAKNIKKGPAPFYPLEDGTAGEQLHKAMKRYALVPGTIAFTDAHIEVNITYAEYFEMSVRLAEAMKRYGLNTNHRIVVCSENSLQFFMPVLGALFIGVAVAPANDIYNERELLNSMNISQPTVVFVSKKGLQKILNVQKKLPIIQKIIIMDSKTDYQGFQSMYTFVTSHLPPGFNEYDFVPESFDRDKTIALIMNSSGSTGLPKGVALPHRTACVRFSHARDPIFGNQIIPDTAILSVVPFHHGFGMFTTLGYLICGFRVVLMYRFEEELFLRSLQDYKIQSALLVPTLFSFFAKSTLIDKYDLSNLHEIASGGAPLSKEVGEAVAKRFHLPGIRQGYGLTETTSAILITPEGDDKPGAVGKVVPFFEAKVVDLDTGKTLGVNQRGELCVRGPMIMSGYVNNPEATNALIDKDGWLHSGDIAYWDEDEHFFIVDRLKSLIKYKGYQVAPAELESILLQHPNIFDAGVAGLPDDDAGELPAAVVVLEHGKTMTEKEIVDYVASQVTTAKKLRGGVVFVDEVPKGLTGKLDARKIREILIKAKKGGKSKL
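Purified P. pyralis luciferase (10nM final) with 10uM D-luciferin and 10uM ATP (Km levels) in 50mM Tris acetate pH 7.5, 10mM Mg acetate, 0.01% Tween-20, 0.05% BSA; qHTS 6-point titration, ~60 µM downward; luminescence read.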
Rab9 promoter act: qHTS Assay for Rab9 Promoter Activators | hit rate 2.8% among 320,000 | Potency, µM (doses to about 9.22 µM), most hits filed as activators | Huh7 Rab9 promoter-luciferase reporter, luminescence, 24 h | AID 485297, 2010; also: nearly all actives have a fitted effect of over 60% in size
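Measured in stably transfected Huh7 cells bearing a Rab9 promoter–luciferase construct: 24 h compound treatment at 37 °C, followed by luminescence detection.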
ELG1 genotoxic: qHTS screen for small molecules that induce genotoxicity in human embryonic kidney (HEK293T) cells expressing luciferase-tagged ELG1; hit rate 1.3% among 330,000; HEK293T ELG1-luciferase reporter, luminescence, 16 h; Potency, µM (series often up to 46 µM), actives largely listed as activators; also: nearly all actives have a fitted effect of over 60% in size
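HEK293T cells expressing luciferase-tagged ELG1 were exposed to compound or DMSO vehicle for 16 hr at 37 °C and 5% CO2. Luciferase activity was then measured with ONE-Glo after 30 min at room temperature.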
NPC1 promoter act: qHTS Assay for NPC1 Promoter Activators; Huh7 NPC1 promoter luciferase reporter, 24 h; hit rate 2.4% among 320,000; Potency, µM (series often up to 9.22 µM), usual class: activators; also: nearly all actives have a fitted effect of over 60% in size
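Stably transfected Huh7 (NPC1 promoter→luciferase), 1500 cells/well in Opti-MEM + 10% FBS, 2 h settle, then compound 24 h at 37 °C. Luminescence after 10 min with Amplite reagent.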
SMN2 splice up: qHTS Assay for Enhancers of SMN2 Splice Variant Expression. Potency, µM (series often up to 46.1 µM), most hits filed as activators. HEK293 SMN2-luciferase splicing reporter, luminescence, 30-36 h. hit rate 2.8% among 210,000; also: nearly all actives have a fitted effect of over 55% in size
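HEK293 cells carry an SMN2 minigene-luciferase reporter in which exon 7 inclusion puts luciferase in frame. Cells were seeded at 2000 cells/well, attached for 10-12 hours, then exposed to compounds for 30-36 hours at 37C before ONE-Glo luminescence.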
Of the large screens only hits and unclear results are named; the others gave an inactive call. Calls follow the shape of the dose curve; as a rule, active = well fitted curve in the direction sought with a large enough effect; inconclusive = small, poorly fitted or top-dose-only effect, or another doubt; inactive = no such curve, though single readings can be large; an effect the other way counts as inactive or inconclusive.

CCC(C)c1ccc2oc(-c3ccc(NC(=O)Cn4cnc5c(=O)n(C)c(=O)n(C)c54)cc3)nc2c1 (configuration not stated)	FLuc modulator 12µM, Rab9 promoter act inconclusive
O=CC1=C(N2CCOCC2)/C(=C/c2ccc(Cl)cc2)CC1	none (no result: SMN2 splice up)
CCOC(=O)CC1C(=O)NCCN1C(=S)Nc1ccccc1 (configuration not stated)	none
COc1ccc(Br)c(/C=N/NC(=O)COc2ccc(-c3ccccc3)cc2)c1	FLuc modulator inconclusive (no result: Rab9 promoter act, ELG1 genotoxic, NPC1 promoter act)
OC1CCCN(c2c3c(nc4cc(-c5cccc(Cl)c5)nn24)CCC3)C1 (configuration not stated)	none
Nc1[nH]c(=O)[nH]c(=O)c1N=Nc1ccccc1Cl	FLuc modulator inconclusive (no result: SMN2 splice up)
COc1ccc(Cn2c(=O)[nH]c3cc(OC)c(OC)cc3c2=O)cc1	none (no result: SMN2 splice up)
O=[N+]([O-])c1ccc(-c2cn(-c3ccccc3F)c(=S)[nH]2)cc1	Rab9 promoter act 1.4µM, NPC1 promoter act inconclusive
CCn1nc(C(=O)NNC(=O)c2cc(Cl)ccc2OC)c2ccccc2c1=O	none (no result: SMN2 splice up)
Cc1ccccc1OCC(=O)Nc1ccc2c(c1)OCO2	FLuc modulator 13µM, ELG1 genotoxic inconclusive, NPC1 promoter act inconclusive
CCOC(=O)c1c(C)c(C(=O)Nc2ccc(N(C)C)cc2)c(C)n1CC	FLuc modulator 15µM
O=C(Nc1nc2ccccc2s1)c1c(F)cccc1Cl	FLuc modulator 23.9µM, Rab9 promoter act inconclusive, ELG1 genotoxic inconclusive, NPC1 promoter act inconclusive (no result: SMN2 splice up)
Cc1nn(C(=O)c2ccc3c(c2)OCO3)c(N)c1-c1ccccc1	FLuc modulator 0.48µM, ELG1 genotoxic inconclusive
COc1cccc(C2N=C(c3ccccc3C)NO2)c1OC (configuration not stated)	FLuc modulator 9.5µM, ELG1 genotoxic inconclusive (no result: SMN2 splice up)
Cc1c(CC(=O)NC(C)C)c(=O)oc2cc3c(cc12)CCC(C)(C)O3	FLuc modulator inconclusive, Rab9 promoter act 3.2µM, NPC1 promoter act inconclusive (no result: SMN2 splice up)
COc1cc(/C=N/NC(=O)c2ccncc2)ccc1O	none (no result: SMN2 splice up)
Cc1ccccc1NC(=S)NNC(=O)c1csc2c1CCC(C)C2 (configuration not stated)	FLuc modulator 2.4µM, Rab9 promoter act 2.2µM, ELG1 genotoxic inconclusive, NPC1 promoter act 3.2µM
Cc1ccc(S(=O)(=O)N2CCN(CC(=O)N3CCOCC3)CC2)cc1	NPC1 promoter act inconclusive (no result: SMN2 splice up)
CC(=O)Nc1ccc2c(c1)OCCOCCOc1cc(NC(C)=O)ccc1OCCOCCOCCO2	none
CCN1CCN(Cc2ccc(NC(=O)c3cc(NC(=O)C(=O)c4c[nH]c5ccccc45)cc(OC)c3)cc2C(F)(F)F)CC1	FLuc modulator 9.5µM (no result: SMN2 splice up)
COc1ccc(-c2csc(NC(=O)C3=COCCO3)n2)c(OC)c1	FLuc modulator 23.9µM, Rab9 promoter act inconclusive, ELG1 genotoxic 20.6µM, NPC1 promoter act inconclusive (no result: SMN2 splice up)
Cn1cccc1C(=O)NNC(=O)COc1ccccc1Cl	FLuc modulator 15µM (no result: SMN2 splice up)
CCOC(=O)C1(CCCc2ccccc2)CCN(C2CCSCC2)CC1	none (no result: SMN2 splice up)
COc1ccccc1S(=O)(=O)Nc1cccc(-c2nnc3n2CCCCC3)c1	none
COc1ccccc1C(=O)NC(=S)Nc1ccc(NC(=O)c2ccco2)cc1	none (no result: SMN2 splice up)
CCOC(=O)C1CCN(C(=O)CNC(=O)c2nn(-c3ccc(OC)cc3OC)c(=O)c3ccccc23)CC1	FLuc modulator 9.53µM (no result: SMN2 splice up)
O=C(N/N=C/C(Cl)=C/c1ccccc1)c1ccco1	FLuc modulator 5.36µM, Rab9 promoter act 1.41µM, ELG1 genotoxic inconclusive, NPC1 promoter act 2.24µM (no result: SMN2 splice up)
COc1ccc(-c2cn3nc(SCC(=O)Nc4cccc(C)c4C)ccc3n2)cc1	FLuc modulator 2.13µM (no result: Rab9 promoter act, ELG1 genotoxic, NPC1 promoter act, SMN2 splice up)
Cc1csc(=O)n1CC(=O)OCC(=O)NCc1ccccc1	none (no result: SMN2 splice up)
CC(C)NS(=O)(=O)c1ccc(Br)c(C(=O)OC(C)C(=O)NC2CCCCC2C)c1 (configuration not stated)	none (no result: SMN2 splice up)
COc1ccc(N/N=C/c2c(C(=O)O)ccc3ccccc23)cc1	FLuc modulator 9.5µM (no result: SMN2 splice up)
CCOc1ccccc1NC(=O)COC(=O)C12CC3CC(CC(O)(C3)C1)C2	FLuc modulator 11µM (no result: SMN2 splice up)
COc1ccc(C)cc1NC(=O)c1cc2c(s1)CCC2	FLuc modulator 15µM, Rab9 promoter act inconclusive, SMN2 splice up inconclusive
O=C(NCC(=O)N(c1cccnc1)C(C(=O)NC1CCCC1)c1ccco1)c1cccs1 (configuration not stated)	none
CCOc1cc(/C=N/Nc2cccc(C(=O)O)c2)ccc1OC(=O)c1ccccc1	FLuc modulator 17µM, Rab9 promoter act 0.1µM, ELG1 genotoxic inconclusive, NPC1 promoter act 0.089µM, SMN2 splice up 1µM
Cc1oc(-c2ccc(Cl)cc2)cc1C(=O)O	FLuc modulator 10.7µM, Rab9 promoter act inconclusive, NPC1 promoter act inconclusive (no result: SMN2 splice up)
CCOc1ccc(C(=O)NCC(c2cccs2)S(=O)(=O)c2ccccc2)cc1 (configuration not stated)	none (no result: Rab9 promoter act, ELG1 genotoxic, NPC1 promoter act, SMN2 splice up)
COc1ccccc1OCCSc1nc(N)cc(N)n1	FLuc modulator inconclusive, SMN2 splice up inconclusive
O=C(N/N=C/c1cccnc1)c1ccc2c(c1)OCCO2	FLuc modulator 6.01µM, Rab9 promoter act 3.16µM, ELG1 genotoxic inconclusive, NPC1 promoter act inconclusive, SMN2 splice up 8.91µM
Cc1ccccc1CCNC(=O)c1ccc2c(c1)nc1n2CCOC1	FLuc modulator 6.01µM (no result: Rab9 promoter act, ELG1 genotoxic, NPC1 promoter act, SMN2 splice up)
C=CCn1c(C)cc(C(=O)COc2ncnc3sccc23)c1C	FLuc modulator 2.39µM, Rab9 promoter act 0.794µM, ELG1 genotoxic 2.59µM, NPC1 promoter act 0.891µM, SMN2 splice up 5.62µM
CC(C)(C)c1ccc(/C=C/C(=O)NC2=NCCS2)cc1	FLuc modulator 0.757µM, Rab9 promoter act 0.398µM, ELG1 genotoxic inconclusive, NPC1 promoter act 0.501µM, SMN2 splice up inconclusive
NC(=O)/C(N=Nc1ccccc1)=N/Nc1ccccc1	none (no result: SMN2 splice up)
Cc1ccn2cc(-c3cccc(S(=O)(=O)N4CCCC4)c3)nc2c1	FLuc modulator 12µM (no result: SMN2 splice up)
COc1ccc2c(C(=O)c3ccc(C)cc3)n(Cc3ccc(C(N)=O)cc3)[n+]([O-])c2c1	FLuc modulator 13µM, Rab9 promoter act inconclusive, ELG1 genotoxic inconclusive, NPC1 promoter act inconclusive (no result: SMN2 splice up)
Cc1ccc(-n2[nH]c(C)c(C=Nc3ccc4[nH]c(=O)[nH]c4c3)c2=O)cc1C	FLuc modulator inconclusive
CC(Oc1ccc(C(=O)NCCc2ccccc2)cc1)C(=O)O (configuration not stated)	none
Cc1ccc(S(=O)(=O)Nc2cccc(-c3ccc4nnc(C)n4n3)c2)s1	ELG1 genotoxic 20.6µM, SMN2 splice up 12.6µM
COc1cccc(C(=O)N2CCN(C(=O)COc3ccc4ccccc4c3)CC2)c1	FLuc modulator 6µM (no result: SMN2 splice up)
CCCCC(Br)C(=O)Nc1ccc(S(=O)(=O)Nc2cc(C)nc(C)n2)cc1 (configuration not stated)	none (no result: SMN2 splice up)
COc1ccc(-c2csc(NC(=O)c3cccc(N4C(=O)CCC4=O)c3)n2)cc1OC	FLuc modulator 15µM (no result: SMN2 splice up)
